# Results filed as inconclusive are left out. The source made the active and inactive calls. How the source made its calls: active means hit-call score of the fitted dose curve at least 0.9, where 1 is the maximum; inconclusive means response in the unintended direction; inactive means score below 0.9.
# How the values were obtained:
# [1] = biological target: Serine/threonine-protein phosphatase PP1-alpha catalytic subunit (Homo sapiens) (UniProt P62136); assay: NVS_ENZ_hPPP1CA: NovaScreen (NVS) Enzymatic Assay for human Protein Phosphatase 1 Aatalytic subunit Alpha (PPP1CA) (AID 2283200)
# Chain of Serine/threonine-protein phosphatase PP1-alpha catalytic subunit (Homo sapiens) (P62136 whole entry, looked up): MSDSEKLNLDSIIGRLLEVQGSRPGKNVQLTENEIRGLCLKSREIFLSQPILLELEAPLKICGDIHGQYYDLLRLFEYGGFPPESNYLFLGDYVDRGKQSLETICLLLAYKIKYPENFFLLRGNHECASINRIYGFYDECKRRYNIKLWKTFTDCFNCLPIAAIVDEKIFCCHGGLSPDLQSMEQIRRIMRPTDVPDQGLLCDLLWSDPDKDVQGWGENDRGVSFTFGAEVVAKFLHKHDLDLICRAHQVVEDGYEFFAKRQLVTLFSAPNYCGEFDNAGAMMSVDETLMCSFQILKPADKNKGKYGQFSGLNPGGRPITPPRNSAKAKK
# Outline: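 Chemicals were first screened in duplicate at 25 uM, and those passing threshold (e.g. 30% inhibition) were run as concentration series to 50 uM. Cell-free recombinant protein, 1.33 h read, fluorescent substrate/product mobility-shift detection, normalised to DMSO.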
# [2] = biological target: human Matrix Metalloproteinase-9 (MMP9), MMP9 (gene 4318) (UniProt P14780); assay: NVS_ENZ_hMMP9: NovaScreen (NVS) Enzymatic Assay for human Matrix Metalloproteinase-9 (MMP9) (AID 2283190);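 further: cell-free recombinant MMP9 protease activity read by fluorescent substrate signal; active means inhibition seen as loss of fluorescence signal versus DMSO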
# Outline: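 Cell-free fluorescence-intensity enzyme activity assay using extracted protein, read 1 h after dosing. Loss of signal versus DMSO baseline indicates inhibition; primary screen in duplicate at 25 uM, actives followed up in concentration series.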
# [3] = biological target: cAMP-dependent protein kinase catalytic subunit alpha (Homo sapiens) (UniProt P17612); assay: NVS_ENZ_hPKA: NovaScreen (NVS) Enzymatic Assay for human Protein Kinase A (PKA) (AID 2283192)
# Outline: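 Cell-free kinase activity read by fluorescence after mobility-shift separation of substrate and product, 1 h post-dosing. Single-concentration duplicate screen (25 uM) preceded singleton concentration series (top 50 uM); loss of signal versus DMSO.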
# [4] = biological target: human Phosphodiesterase 5 (PDE5), PDE5A (gene 8654) (UniProt O76074); assay: NVS_ENZ_hPDE5: NovaScreen (NVS) Enzymatic Assay for human Phosphodiesterase 5 (PDE5) (AID 2283194)
# Outline: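 Screening began in duplicate at 25 uM, with actives taken into concentration-response. Enzyme activity of recombinant PDE5 toward its substrate was measured at 1 h by fluorescence mobility-shift detection, relative to DMSO controls.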
# [5] = biological target: human Protein Phosphatase, Mg2+/Mn2+ Dependent 1A (PPM1A), PPM1A (gene 5494) (UniProt P35813); assay: NVS_ENZ_hPPM1A: NovaScreen (NVS) Enzymatic Assay for human Protein Phosphatase, Mg2+/Mn2+ Dependent 1A (PPM1A) (AID 2283198)
# Outline: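 Primary screen in duplicate at 25 uM, with actives then titrated to a maximum of 50 uM. Recombinant PPM1A dephosphorylation of fluorescent substrate measured at 1 h, with substrate and product separated by mobility shift; inhibition fitted against DMSO.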
# [6] = biological target: human Protein Tyrosine Phosphatase Non-receptor Type 1 (PTPN1), PTPN1 (gene 5770) (UniProt P18031); assay: NVS_ENZ_hPTPN1: NovaScreen (NVS) Enzymatic Assay for human Protein Tyrosine Phosphatase Non-receptor Type 1 (PTPN1) (AID 2283201)
# Chain of human Protein Tyrosine Phosphatase Non-receptor Type 1 (PTPN1), PTPN1 (gene 5770) (P18031 whole entry, looked up): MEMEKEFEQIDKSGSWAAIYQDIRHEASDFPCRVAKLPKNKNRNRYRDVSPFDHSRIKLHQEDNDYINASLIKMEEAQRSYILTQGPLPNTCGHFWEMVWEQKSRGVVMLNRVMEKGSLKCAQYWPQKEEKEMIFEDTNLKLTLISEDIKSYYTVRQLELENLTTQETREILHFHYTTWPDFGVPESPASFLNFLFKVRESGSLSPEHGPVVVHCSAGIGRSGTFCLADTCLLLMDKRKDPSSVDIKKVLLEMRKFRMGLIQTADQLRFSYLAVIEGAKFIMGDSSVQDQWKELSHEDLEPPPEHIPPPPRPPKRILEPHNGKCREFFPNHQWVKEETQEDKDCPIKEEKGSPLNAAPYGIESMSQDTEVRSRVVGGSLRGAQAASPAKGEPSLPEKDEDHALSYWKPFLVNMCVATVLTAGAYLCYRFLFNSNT
# Outline: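 Chemicals were first tested in duplicate at 25 uM, and those passing threshold went on to singleton concentration series topping at 50 uM. Recombinant enzyme, specific substrate, product separated by mobility shift, fluorescence read at 1.33 h; activity loss relative to DMSO.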
# [7] = biological target: human Protein Tyrosine Phosphatase Non-receptor Type 4 (PTPN4), PTPN4 (gene 5775) (UniProt P29074); assay: NVS_ENZ_hPTPN4: NovaScreen (NVS) Enzymatic Assay for human Protein Tyrosine Phosphatase Non-receptor Type 4 (PTPN4) (AID 2283208)
# Chain of human Protein Tyrosine Phosphatase Non-receptor Type 4 (PTPN4), PTPN4 (gene 5775) (P29074 whole entry, looked up): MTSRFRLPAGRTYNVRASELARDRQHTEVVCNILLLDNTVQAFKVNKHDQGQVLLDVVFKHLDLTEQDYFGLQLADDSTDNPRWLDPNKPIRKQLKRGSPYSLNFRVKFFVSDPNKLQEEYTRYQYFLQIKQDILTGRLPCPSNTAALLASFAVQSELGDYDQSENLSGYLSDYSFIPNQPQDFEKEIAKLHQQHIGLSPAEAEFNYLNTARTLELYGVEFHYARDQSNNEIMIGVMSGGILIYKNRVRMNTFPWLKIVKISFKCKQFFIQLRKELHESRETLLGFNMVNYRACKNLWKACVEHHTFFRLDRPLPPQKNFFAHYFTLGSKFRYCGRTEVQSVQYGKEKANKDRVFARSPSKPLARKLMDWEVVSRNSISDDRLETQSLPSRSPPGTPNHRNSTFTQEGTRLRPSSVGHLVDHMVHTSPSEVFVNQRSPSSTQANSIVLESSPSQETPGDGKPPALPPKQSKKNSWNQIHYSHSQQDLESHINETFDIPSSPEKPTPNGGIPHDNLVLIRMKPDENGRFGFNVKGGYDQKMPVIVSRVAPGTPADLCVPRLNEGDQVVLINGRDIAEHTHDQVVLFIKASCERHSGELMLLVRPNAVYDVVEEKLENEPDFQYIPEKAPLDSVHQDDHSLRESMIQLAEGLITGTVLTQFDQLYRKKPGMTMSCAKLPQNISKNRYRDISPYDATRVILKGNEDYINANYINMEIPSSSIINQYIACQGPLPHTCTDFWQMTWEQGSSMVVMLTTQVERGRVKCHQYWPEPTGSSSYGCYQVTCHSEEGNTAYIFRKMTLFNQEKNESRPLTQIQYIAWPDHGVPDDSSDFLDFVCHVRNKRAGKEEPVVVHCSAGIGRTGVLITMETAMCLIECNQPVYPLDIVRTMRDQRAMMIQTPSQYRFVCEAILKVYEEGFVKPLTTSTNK
# Outline: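 Screened in duplicate at 25 uM, with hits then titrated to a top concentration of 50 uM. Recombinant Sf9-derived PTPN4 turnover was read by fluorescence with electrophoretic separation, 1.33 h after compound addition. DMSO served as baseline.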
# [8] = biological target: human Mitogen- and Stress-activated Protein Kinase-1 (Msk1), RPS6KA5 (gene 9252) (UniProt O75582); assay: NVS_ENZ_hMsk1: NovaScreen (NVS) Enzymatic Assay for human Mitogen- and Stress-activated Protein Kinase-1 (Msk1) (AID 2283187)
# Outline: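 Chemicals first run in duplicate at 25 uM, with actives followed up in singleton concentration series to 50 uM maximum. Enzyme activity came from substrate/product mobility-shift separation with fluorescence detection after 1 h incubation of the recombinant protein.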
# [9] = biological target: human Phosphoinositide 3-kinase alpha (PI3Ka), PIK3CA (gene 5290) (UniProt P42336); assay: NVS_ENZ_hPI3Ka: NovaScreen (NVS) Enzymatic Assay for human Phosphoinositide 3-kinase alpha (PI3Ka) (AID 2283196)
# Chain of human Phosphoinositide 3-kinase alpha (PI3Ka), PIK3CA (gene 5290) (P42336 whole entry, looked up): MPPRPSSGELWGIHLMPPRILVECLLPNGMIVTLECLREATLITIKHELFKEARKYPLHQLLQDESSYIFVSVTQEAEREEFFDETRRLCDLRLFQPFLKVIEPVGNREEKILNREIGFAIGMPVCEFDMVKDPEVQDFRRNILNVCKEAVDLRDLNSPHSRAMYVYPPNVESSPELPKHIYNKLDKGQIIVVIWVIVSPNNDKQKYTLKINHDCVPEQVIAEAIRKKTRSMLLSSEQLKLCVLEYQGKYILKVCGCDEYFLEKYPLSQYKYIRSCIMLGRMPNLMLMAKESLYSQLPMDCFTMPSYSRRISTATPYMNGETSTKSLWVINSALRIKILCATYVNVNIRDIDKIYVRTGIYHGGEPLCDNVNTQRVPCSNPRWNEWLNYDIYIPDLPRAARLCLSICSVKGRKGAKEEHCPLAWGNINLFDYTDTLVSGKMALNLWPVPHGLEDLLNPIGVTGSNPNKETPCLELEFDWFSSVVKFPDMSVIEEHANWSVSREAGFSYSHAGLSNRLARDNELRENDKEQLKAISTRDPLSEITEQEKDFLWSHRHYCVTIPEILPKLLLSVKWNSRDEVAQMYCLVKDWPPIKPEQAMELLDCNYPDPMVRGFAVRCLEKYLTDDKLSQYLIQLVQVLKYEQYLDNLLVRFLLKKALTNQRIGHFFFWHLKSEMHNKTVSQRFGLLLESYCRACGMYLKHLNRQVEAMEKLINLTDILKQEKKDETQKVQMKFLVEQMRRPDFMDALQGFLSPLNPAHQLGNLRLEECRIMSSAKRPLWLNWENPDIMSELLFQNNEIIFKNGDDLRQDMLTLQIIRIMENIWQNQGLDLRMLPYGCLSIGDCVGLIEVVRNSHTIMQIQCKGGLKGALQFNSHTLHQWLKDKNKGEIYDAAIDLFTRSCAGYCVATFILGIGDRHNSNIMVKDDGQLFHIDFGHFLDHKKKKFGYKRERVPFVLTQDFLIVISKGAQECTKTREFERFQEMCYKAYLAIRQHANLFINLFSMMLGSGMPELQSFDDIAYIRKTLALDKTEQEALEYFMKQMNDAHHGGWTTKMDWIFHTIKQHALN
# Outline: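 Enzyme activity as fluorescence after mobility-shift separation of substrate and product, 1 h reaction, recombinant human PI3Kα; concentration-response to 50 uM max for chemicals passing a 25 uM duplicate screen.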
# [10] = biological target: Tyrosine-protein phosphatase non-receptor type 11 (Homo sapiens) (UniProt Q06124); assay: NVS_ENZ_hPTPN11: NovaScreen (NVS) Enzymatic Assay for human Protein Tyrosine Phosphatase Non-receptor Type 11 (PTPN11) (AID 2283202)
# Chain of Tyrosine-protein phosphatase non-receptor type 11 (Homo sapiens) (Q06124 whole entry, looked up): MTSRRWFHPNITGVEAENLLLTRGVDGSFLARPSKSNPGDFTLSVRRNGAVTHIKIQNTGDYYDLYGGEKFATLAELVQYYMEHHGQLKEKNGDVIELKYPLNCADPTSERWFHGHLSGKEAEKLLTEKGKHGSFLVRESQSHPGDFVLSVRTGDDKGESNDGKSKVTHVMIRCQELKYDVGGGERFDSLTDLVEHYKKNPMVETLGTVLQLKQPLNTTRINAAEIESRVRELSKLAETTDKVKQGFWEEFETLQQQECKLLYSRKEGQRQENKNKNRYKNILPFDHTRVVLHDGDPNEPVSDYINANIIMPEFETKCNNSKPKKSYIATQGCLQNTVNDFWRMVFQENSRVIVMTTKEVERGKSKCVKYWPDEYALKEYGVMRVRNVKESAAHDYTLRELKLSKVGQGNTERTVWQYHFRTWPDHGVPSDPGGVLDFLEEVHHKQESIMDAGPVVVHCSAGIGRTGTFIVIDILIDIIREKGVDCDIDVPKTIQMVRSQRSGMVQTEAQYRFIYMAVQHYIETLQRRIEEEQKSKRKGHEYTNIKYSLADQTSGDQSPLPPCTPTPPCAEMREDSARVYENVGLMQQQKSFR
# Outline: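 Compounds first tested in duplicate at 25 uM; those reaching ~30% inhibition rerun in singleton concentration-response, top 50 uM. Phosphatase activity measured after 0.5 h by fluorescence with mobility-shift separation, relative to DMSO.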
# [11] = biological target: Tyrosine-protein phosphatase non-receptor type 12 (Homo sapiens) (UniProt Q05209); assay: NVS_ENZ_hPTPN12: NovaScreen (NVS) Enzymatic Assay for human Protein Tyrosine Phosphatase Non-receptor Type 12 (PTPN12) (AID 2283204)
# Chain of Tyrosine-protein phosphatase non-receptor type 12 (Homo sapiens) (Q05209 whole entry, looked up): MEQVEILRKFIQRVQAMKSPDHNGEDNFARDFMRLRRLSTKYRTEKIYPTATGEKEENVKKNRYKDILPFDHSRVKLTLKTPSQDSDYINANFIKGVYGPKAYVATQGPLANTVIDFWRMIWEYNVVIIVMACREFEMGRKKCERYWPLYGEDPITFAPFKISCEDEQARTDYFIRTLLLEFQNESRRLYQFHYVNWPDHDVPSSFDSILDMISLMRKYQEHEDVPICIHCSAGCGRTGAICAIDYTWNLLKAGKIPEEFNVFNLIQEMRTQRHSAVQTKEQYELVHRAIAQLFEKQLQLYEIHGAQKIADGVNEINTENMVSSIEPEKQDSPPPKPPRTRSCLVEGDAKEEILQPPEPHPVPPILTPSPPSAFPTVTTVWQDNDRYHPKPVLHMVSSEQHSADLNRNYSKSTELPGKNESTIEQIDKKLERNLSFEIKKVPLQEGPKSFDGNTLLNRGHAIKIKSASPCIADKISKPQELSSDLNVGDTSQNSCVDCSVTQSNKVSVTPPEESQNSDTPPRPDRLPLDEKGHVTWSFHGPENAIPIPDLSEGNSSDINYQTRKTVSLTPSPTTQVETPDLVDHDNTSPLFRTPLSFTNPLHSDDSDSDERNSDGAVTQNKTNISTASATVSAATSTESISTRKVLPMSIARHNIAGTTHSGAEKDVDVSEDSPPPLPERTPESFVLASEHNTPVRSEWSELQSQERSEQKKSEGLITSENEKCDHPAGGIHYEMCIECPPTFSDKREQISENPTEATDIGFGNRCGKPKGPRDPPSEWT
# Outline: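 Single-concentration duplicates (25 uM) preceded singleton concentration-response up to 50 uM for chemicals passing threshold. Cell-free recombinant PTPN12 activity was read 1.33 h after dosing via fluorescence after mobility-shift separation; loss of signal versus DMSO.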
# [12] = biological target: human Protein Tyrosine Phosphatase Receptor Type B (PTPRB), PTPRB (gene 5787) (UniProt P23467); assay: NVS_ENZ_hPTPRB: NovaScreen (NVS) Enzymatic Assay for human Protein Tyrosine Phosphatase Receptor Type B (PTPRB) (AID 2283211)
# Outline: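 Recombinant human PTPRB with a fluorescent substrate, product separated by electrophoretic mobility shift; read 1 h after dosing. Primary screen in duplicate at 25 uM; actives then retested in concentration series; loss of signal versus DMSO.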
# [13] = biological target: human Protein Tyrosine Phosphatase Receptor Type F (PTPRF), PTPRF (gene 5792) (UniProt P10586); assay: NVS_ENZ_hPTPRF: NovaScreen (NVS) Enzymatic Assay for human Protein Tyrosine Phosphatase Receptor Type F (PTPRF) (AID 2283213)
# Outline: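 Cell-free fluorescence enzyme assay with recombinant protein and substrate; product separated by electrophoretic mobility shift. Read 1 h after dosing, single 25 uM duplicate screen, then concentration-response up to 50 uM; loss of signal vs DMSO.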
# [14] = biological target: human Phosphodiesterase 10 (PDE10), PDE10A (gene 10846) (UniProt Q9Y233); assay: NVS_ENZ_hPDE10: NovaScreen (NVS) Enzymatic Assay for human Phosphodiesterase 10 (PDE10) (AID 2283195)
# Outline: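 Readout is fluorescence intensity following electrophoretic mobility-shift separation, 1 h after dosing of isolated PDE10A protein. Hits meeting a preset threshold at 25 uM went to concentration series (max 50 uM), analysed relative to DMSO.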
# [15] = biological target: Tyrosine-protein phosphatase non-receptor type 13 (Homo sapiens) (UniProt Q12923); assay: NVS_ENZ_hPTPN13: NovaScreen (NVS) Enzymatic Assay for human Protein Tyrosine Phosphatase Non-receptor Type 13 (PTPN13) (AID 2283205)
# Outline: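 Screened first at a single 25 uM in duplicate; compounds passing the threshold (e.g. 30% inhibition) were rerun in concentration series, top 50 uM. Recombinant enzyme, fluorescent substrate, mobility-shift separation, 0.5 h read. Data fitted as inhibition relative to DMSO.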
# [16] = biological target: Tyrosine-protein phosphatase non-receptor type 14 (Homo sapiens) (UniProt Q15678); assay: NVS_ENZ_hPTPN14: NovaScreen (NVS) Enzymatic Assay for human Protein Tyrosine Phosphatase Non-receptor Type 14 (PTPN14) (AID 2283206)
# Outline: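 Fluorescent substrate turnover by recombinant human PTPN14 was measured 0.5 h after compound addition, with substrate and product separated by mobility shift. Single-point screening at 25 uM, then concentration-response up to 50 uM for chemicals meeting threshold (e.g., 30% inhibition).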
# [17] = biological target: human Rho Associated Coiled-coil Containing Protein Kinase 1 (ROCK1), ROCK1 (gene 6093) (UniProt Q13464); assay: NVS_ENZ_hROCK1: NovaScreen (NVS) Enzymatic Assay for human Rho Associated Coiled-coil Containing Protein Kinase 1 (ROCK1) (AID 2283214)
# Outline: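 Compounds first run in duplicate at 25 uM against recombinant human ROCK1, then followed in concentration series. Kinase activity was read 1 h post-dosing by fluorescence with mobility-shift separation, as signal loss relative to DMSO.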
# [18] = biological target: human Protein Tyrosine Phosphatase Non-receptor Type 6 (PTPN6), PTPN6 (gene 5777) (UniProt P29350); assay: NVS_ENZ_hPTPN6: NovaScreen (NVS) Enzymatic Assay for human Protein Tyrosine Phosphatase Non-receptor Type 6 (PTPN6) (AID 2283210)
# Outline: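 Recombinant human PTPN6 from SF9 cells, enzyme activity followed by fluorescence after mobility-shift separation of substrate and product at 1.33 h. Chemicals first tested at a single 25 uM in duplicate, then confirmed across concentration series; loss of signal relative to DMSO.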
# [19] = biological target: human Phosphodiesterase 4A1 (PDE4A1), PDE4A (gene 5141) (UniProt P27815); assay: NVS_ENZ_hPDE4A1: NovaScreen (NVS) Enzymatic Assay for human Phosphodiesterase 4A1 (PDE4A1) (AID 2283191)
# Outline: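 Fluorescent substrate turnover by recombinant PDE4A1 read after 1 h by mobility-shift separation. Primary duplicate screen at 25 uM; hits retested in concentration series with a 50 uM maximum, relative to DMSO.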
# [20] = biological target: human Protein Tyrosine Phosphatase Non-receptor Type 9 (PTPN9), PTPN9 (gene 5780) (UniProt P43378); assay: NVS_ENZ_hPTPN9: NovaScreen (NVS) Enzymatic Assay for human Protein Tyrosine Phosphatase Non-receptor Type 9 (PTPN9) (AID 2283209)
# Chain of human Protein Tyrosine Phosphatase Non-receptor Type 9 (PTPN9), PTPN9 (gene 5780) (P43378 whole entry, looked up): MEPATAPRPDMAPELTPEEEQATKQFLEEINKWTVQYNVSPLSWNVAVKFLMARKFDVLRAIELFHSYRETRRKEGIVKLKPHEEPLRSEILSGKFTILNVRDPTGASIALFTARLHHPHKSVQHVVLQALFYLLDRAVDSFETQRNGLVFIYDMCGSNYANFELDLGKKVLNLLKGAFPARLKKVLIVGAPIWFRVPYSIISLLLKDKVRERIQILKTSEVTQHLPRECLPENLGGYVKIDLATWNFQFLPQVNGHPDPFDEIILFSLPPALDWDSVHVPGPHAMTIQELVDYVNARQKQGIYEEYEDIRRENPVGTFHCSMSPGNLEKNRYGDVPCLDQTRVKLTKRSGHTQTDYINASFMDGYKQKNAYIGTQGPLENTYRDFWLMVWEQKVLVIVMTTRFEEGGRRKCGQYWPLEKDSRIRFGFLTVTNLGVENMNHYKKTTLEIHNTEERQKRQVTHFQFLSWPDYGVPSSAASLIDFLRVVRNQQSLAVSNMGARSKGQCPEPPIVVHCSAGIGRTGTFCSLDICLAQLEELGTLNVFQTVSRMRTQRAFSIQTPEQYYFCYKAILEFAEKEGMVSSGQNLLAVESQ
# Outline: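 Sf9-expressed enzyme in a cell-free assay, fluorescence read 1.33 h after dosing with mobility-shift separation of substrate and product. Tested at 25 uM in duplicate, then up to 50 uM; signal loss versus DMSO.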
smiles,measurement,setting,value
c1ccc(C(O[C@@H]2CCCN(CCc3ccc4c(c3)OCO4)C2)c2ccccc2)cc1,outcome,[1],inactive
O=C(NO)C1(NS(=O)(=O)c2ccc(Oc3ccc(F)cc3)cc2)CCOCC1,AC50,[2],9.16 nM (active)
same,outcome,[3],inactive
same,AC50,[4],10.4 µM (active)
same,outcome,[5],inactive
same,outcome,[6],inactive
same,outcome,[7],inactive
CCCCCCCC/C=C\CCCCCCCC(=O)OC[C@@H](O)[C@H]1OC[C@H](O)[C@H]1O,outcome,[8],inactive
same,outcome,[3],inactive
same,outcome,[4],inactive
same,outcome,[9],inactive
same,outcome,[10],inactive
same,outcome,[11],inactive
same,outcome,[7],inactive
same,outcome,[12],inactive
same,outcome,[13],inactive
CCCCCCCCCCCCCCCCOS(=O)(=O)O,AC50,[14],2.54 µM (active)
same,AC50,[9],3.42 µM (active)
O=c1[nH]cnc2c1ncn2[C@H]1CC[C@@H](CO)O1,outcome,[8],inactive
same,outcome,[14],inactive
same,outcome,[9],inactive
same,outcome,[6],inactive
same,outcome,[10],inactive
same,outcome,[11],inactive
same,outcome,[15],inactive
same,outcome,[16],inactive
same,outcome,[7],inactive
same,outcome,[17],inactive
CC(C)CCCCCCOC(=O)C1CCCCC1C(=O)OCCCCCCC(C)C (stereo unspecified),outcome,[1],inactive
NC(=O)N1c2ccccc2C=Cc2ccccc21,outcome,[4],inactive
same,outcome,[18],inactive
O=C(O)c1ccc2c(c1)nc(C(=O)NC1CCN(C3CC3)CC1)n2Cc1cc(-c2ccc(Cl)s2)on1,outcome,[19],inactive
same,AC50,[4],3.95 µM (active)
same,AC50,[15],257 nM (active)
same,outcome,[20],inactive
same,outcome,[13],inactive
C[C@]12C=CC(=O)C=C1CC[C@H]1[C@@H]3C[C@@H](O)[C@](O)(C(=O)CO)[C@@]3(C)C[C@H](O)[C@@]12F,outcome,[1],inactive
CCc1cccc(CC)c1N,outcome,[6],inactive
O=C1CN(N=Cc2ccc([N+](=O)[O-])o2)C(=O)N1,outcome,[10],inactive
OCCOCCOCCO,outcome,[10],inactive
same,outcome,[11],inactive
CCCCCCCCCC,outcome,[11],inactive
c1ccc2cc3ccccc3cc2c1,outcome,[15],inactive
OC(CCl)CCl,outcome,[15],inactive
CCCCC(CC)C(=O)OCCOCCOCCOC(=O)C(CC)CCCC (stereo unspecified),outcome,[20],inactive
OC[C@H]1O[C@@H]2O[C@H]3[C@H](O)[C@@H](O)[C@@H](O[C@H]4[C@H](O)[C@@H](O)[C@@H](O[C@H]5[C@H](O)[C@@H](O)[C@@H](O[C@H]6[C@H](O)[C@@H](O)[C@@H](O[C@H]7[C@H](O)[C@@H](O)[C@@H](O[C@H]1[C@H](O)[C@H]2O)O[C@@H]7CO)O[C@@H]6CO)O[C@@H]5CO)O[C@@H]4CO)O[C@@H]3CO,outcome,[20],inactive
